# Results reported in the supplement of paper PMC6411743.
# ± gives the standard deviation of the averaged measurements. Of roughly 5,400 targets only a part is listed; those with the largest changes were picked by preference.
# Molecular target: A0A0A0MT26|P13637|P13637-2|P13637-3 (UniProt P13637)
# Assay: NP40-soluble protein abundance relative to vehicle (solubility fold change) (ratio); higher = more soluble protein in presence of GTP
# Experimental: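 Solubility proteome profiling in Jurkat crude lysate. Lysate was treated with Mg-GTP (0.1-10 mM) for 10 min at room temperature and 3 min at 37 °C, then solubilised with 0.8% NP40 and benzonase, followed by ultracentrifugation. Proteins were quantified by TMT10 LC-MS/MS; the value is the NP40-soluble abundance relative to the NP40-processed vehicle, from 3 independent experiments.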
compound,measurement,setting,value
Nc1nc2c(ncn2[C@@H]2O[C@H](COP(=O)(O)OP(=O)(O)OP(=O)(O)O)[C@@H](O)[C@H]2O)c(=O)[nH]1 [guanosine triphosphate],NP40-soluble protein abundance,concentration: 0.1mM,1.01 ± 0.05
same,NP40-soluble protein abundance,concentration: 0.5mM,1.01 ± 0.028
same,NP40-soluble protein abundance,concentration: 1mM,1.02 ± 0.028
same,NP40-soluble protein abundance,concentration: 2mM,0.982 ± 0.029
same,NP40-soluble protein abundance,concentration: 4mM,1.01 ± 0.042
same,NP40-soluble protein abundance,concentration: 6mM,1 ± 0.0083
same,NP40-soluble protein abundance,concentration: 8mM,1 ± 0.034
same,NP40-soluble protein abundance,concentration: 10mM,0.958 ± 0.047
